Laboratory results published in PubChem BioAssay AID2284110 (EPA ToxCast).
Records with an inconclusive call do not appear. The source made the active and inactive calls. Rule for the calls: active = hit-call score of the fitted dose curve at least 0.9, where 1 is the maximum; inconclusive = response in the unintended direction; inactive = score below 0.9.

Each compound was assayed against human Adrenoceptor Receptor alpha1A Antagonism, conducted at France lab site, ADRA1A (gene 148) (UniProt P35348) (assay: ERF_FR_GPCR_hADRA1A: Eurofins (ERF) G Protein-Coupled Receptor (GPCR) Radioligand Binding LeadHunter Assay for human Adrenoceptor Receptor alpha1A Antagonism, conducted at France lab site).
Chain of human Adrenoceptor Receptor alpha1A Antagonism, conducted at France lab site, ADRA1A (gene 148) (P35348 whole entry, looked up): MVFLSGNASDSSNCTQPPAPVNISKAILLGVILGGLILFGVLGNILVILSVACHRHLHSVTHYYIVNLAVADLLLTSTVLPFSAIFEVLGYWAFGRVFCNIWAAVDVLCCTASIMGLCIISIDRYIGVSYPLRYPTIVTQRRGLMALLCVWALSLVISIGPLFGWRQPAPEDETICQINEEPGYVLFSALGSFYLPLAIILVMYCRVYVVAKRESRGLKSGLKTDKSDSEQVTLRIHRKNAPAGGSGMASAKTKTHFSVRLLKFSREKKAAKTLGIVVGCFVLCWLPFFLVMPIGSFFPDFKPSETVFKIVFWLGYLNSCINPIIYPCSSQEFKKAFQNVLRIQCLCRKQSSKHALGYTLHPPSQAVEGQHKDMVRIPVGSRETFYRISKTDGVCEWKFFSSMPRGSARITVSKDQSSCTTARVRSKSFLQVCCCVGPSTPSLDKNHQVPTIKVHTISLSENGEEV
Experimental: ERF_FR_GPCR_hADRA1A is a biochemical, single-readout assay that uses extracted gene-proteins in a cell-free assay. Measurements were taken 1 hour after chemical dosing in a 96-well plate. See alpha1A Human Adrenoceptor GPCR Binding (Antagonist Radioligand) Assay, Cerep.ERF_FR_GPCR_hADRA1A is an assay component calculated from the ERF_FR_GPCR_hADRA1A assay. It is designed to measure radioligand binding using a type of binding reporter as detected by scintillation counting with radiometry technology.Data from the assay component ERF_FR_GPCR_hADRA1A was analyzed at the assay endpoint, ERF_FR_GPCR_hADRA1A, in the positive analysis fitting direction relative to DMSO as the negative control and baseline of activity. Using a type of binding reporter, loss-of-signal activity can be used to understand changes in binding as they relate to gene ADRA1A. To generalize the intended target to other relatable targets, this assay endpoint is annotated to the gpcr intended target family, where the subfamily is adrenoceptor.
Human cells are incubated for 60 minutes in room temprature, using [3H]prazosin ligand at 0.1 Kd (nM) with WB-4101 control inhibitor.Test Sample Requirements: Minimum for 1) Screen: 60 ul of 10 mM stock -OR- 1 mg (pre-weighed) for […] uM final testing. 2) Dose Response: 90 ul of 10 mM stock -OR- 1 mg (pre-weighed) for a top concentration at 10 uM.
For `COc1cc(/C=C/C(=O)CC(=O)/C=C/c2ccc(O)c(OC)c2)ccc1O`, the AC50 was 0.258 µM (active).
With `O=C(/C=C/c1ccc(O)cc1)CC(=O)/C=C/c1ccc(O)cc1` the AC50 was 0.205 µM (active).
